# Assay outcomes from PubChem.
# Only some compounds are listed: those with a hit (about 3% of all), similar ones and a draw of the others.
# ClpP mod: qHTS Assay for Activators of ClpP. ATP-dependent Clp protease proteolytic subunit (Bacillus subtilis (strain 168)), P80244. purified B. subtilis ClpP, FRET peptide cleavage, 20 min. Potency, µM (series often up to 57.5 µM), inactives show at the top dose activity change, negative = active. 340,000 compounds, 1.9% hits; active means well fitted falling curve with a large enough effect; inconclusive means small, poorly fitted or top-dose-only effect; inactive means no such curve, though single readings can be large or run the other way; further: potency means the concentration at half of the fitted maximal effect; the source files actives as falling curves though it sought activators and does not explain the sign; nearly all actives have a fitted effect of over 65% in size
#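 FRET quenching reversal measured ClpP activation: 10 microg/mL B. subtilis ClpP at pH 8 with the FRET-FV decapeptide, read at 430 nm after 320 nm excitation. The 20-min minus 0-min signal was scaled between DMSO/no-enzyme wells and ADEP (5.8 microM final).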
# LDHA block: LDHA (human) enzyme inhibition. activity change, % (values are at about 110 or 230 µM). 480,000 compounds, 0.15% hits. purified LDHA, NADH/diaphorase-resazurin fluorescence; hits give low values. P00338; in the data active means activity change below about -30%; inconclusive means mostly about -25% to -30%;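 further: plate controls were DMSO wells for no effect and wells without enzyme for full effect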
#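 Remaining NADH was detected by diaphorase (0.133 mg/mL) converting 37 µM resazurin to fluorescent resorufin, read at 0 and 20 minutes. The preceding 5-minute room-temperature reaction used 2 nM LDHA, 0.2 mM sodium pyruvate and 0.06 mM NADH at pH 7.4.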
# BCR signal inh: inhibitors of chronic active B-cell receptor signaling | Potency, µM (doses to about 46.1 µM), for the others: at the highest dose activity change, negative = inhibition, hits mostly inhibitors | AID 493014 | ABC-DLBCL IkBa-CBG/CBR reporter, luminescence ratio, 4 h | 340,000 compounds, 0.05% hits; active means well fitted inhibition curve with a large enough effect in the signal ratio, with a control signal flat, not every such curve was filed as active; inconclusive means small, poorly fitted or top-dose-only effect, or effect the other way, or a change in a side signal; the % refers to the signal ratio;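 further: potency means the concentration at half of the fitted maximal effect; plate controls were basal doxycycline-induced cells for no effect and cells given 10 µM MG132 for full effect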
#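 Compounds up to 46 uM were incubated four hours with TMD8 cells whose green CBG68 luciferase is fused to IkappaBalpha; red CBR luminescence normalised the signal, and concentration-effect curves were fitted to fusion, red and ratio data.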
# KCNH2 3.1 block: blocks the human KCNH2 3.1 channel isoform; activity change, % (tested at about 1.8 µM); 340,000 compounds, 0.95% hits; U2OS KCNH2 3.1, thallium flux FluxOr; hits give low values;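 active means maximum activity change below -70%; inconclusive means maximum activity change from -70% to -50%; inactive means maximum activity change above -50%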;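 further: thallium influx rate constant from kinetic fluorescence after stimulation buffer; on the % scale 0 is the no-effect control and ±100 the full control effect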
#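 Steps: virus added to U2OS suspension (4 h, RT, dark); medium with 10% FBS added, cells plated, 37 C overnight; FluxOr/Red40 loading buffer 45 min RT; stimulation buffer, 2 min kinetic read; rate constant normalized.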
# KCNH2 WT inh: inhibitors of human wildtype KCNH2 potassium channel; U2OS, BacMam KCNH2, thallium flux FluxOr; hits give low values; Q12809; activity change, % at 1.84 µM; 340,000 compounds, 0.37% hits;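 active means maximum activity change below -70%; inconclusive means maximum activity change between -70% and -50%; inactive means maximum activity change above -50%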; further: on the % scale 0 is the no-effect control and ±100 the full control effect
# Target sequence (Q12809 whole entry, looked up): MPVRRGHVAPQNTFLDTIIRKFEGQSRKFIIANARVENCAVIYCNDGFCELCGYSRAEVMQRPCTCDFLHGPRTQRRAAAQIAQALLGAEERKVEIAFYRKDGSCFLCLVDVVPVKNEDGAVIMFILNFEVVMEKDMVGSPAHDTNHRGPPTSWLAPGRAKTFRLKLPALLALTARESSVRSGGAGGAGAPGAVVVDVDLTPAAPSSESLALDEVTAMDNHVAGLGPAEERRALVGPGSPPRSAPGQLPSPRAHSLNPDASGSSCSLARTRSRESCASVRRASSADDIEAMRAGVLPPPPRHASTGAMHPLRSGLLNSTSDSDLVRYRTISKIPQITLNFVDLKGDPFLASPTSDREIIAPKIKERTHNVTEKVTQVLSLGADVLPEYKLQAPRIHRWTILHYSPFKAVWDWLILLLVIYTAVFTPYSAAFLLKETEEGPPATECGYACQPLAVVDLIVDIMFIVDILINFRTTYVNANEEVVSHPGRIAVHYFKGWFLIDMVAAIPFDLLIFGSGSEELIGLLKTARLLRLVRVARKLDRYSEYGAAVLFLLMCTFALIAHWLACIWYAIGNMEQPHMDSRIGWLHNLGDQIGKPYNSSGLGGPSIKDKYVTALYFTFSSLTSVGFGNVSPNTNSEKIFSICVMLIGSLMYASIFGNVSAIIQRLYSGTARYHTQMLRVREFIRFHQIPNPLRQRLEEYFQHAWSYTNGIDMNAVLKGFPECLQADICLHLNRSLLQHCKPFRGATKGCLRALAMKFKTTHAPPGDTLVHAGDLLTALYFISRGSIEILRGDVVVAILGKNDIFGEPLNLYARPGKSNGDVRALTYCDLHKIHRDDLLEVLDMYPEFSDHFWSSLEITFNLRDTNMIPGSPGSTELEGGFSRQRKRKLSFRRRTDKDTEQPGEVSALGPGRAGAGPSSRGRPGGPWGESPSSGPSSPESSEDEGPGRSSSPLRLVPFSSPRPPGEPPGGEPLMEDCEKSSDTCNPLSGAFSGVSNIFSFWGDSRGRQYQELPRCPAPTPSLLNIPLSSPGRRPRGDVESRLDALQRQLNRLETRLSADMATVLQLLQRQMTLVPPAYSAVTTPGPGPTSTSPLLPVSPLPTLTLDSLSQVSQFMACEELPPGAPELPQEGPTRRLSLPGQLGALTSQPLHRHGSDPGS
#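 U2OS cells were transduced with wild-type KCNH2 virus (2.03 x 10^8 / mL) for 4 h at room temperature, then cultured overnight at 37 C. Thallium flux was read with FluxOr dye. Rate constants were normalized to DMSO controls.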
# 12-LOX inh: ALOX12 (human) lipoxygenase inhibition | AID 1671190 | P18054 | purified 12hLO, xylenol orange hydroperoxide absorbance | 580,000 compounds, 1.1% hits | Potency, µM (titrated, usually from 108 µM), inactives show at the highest dose activity change, negative = inhibition, actives largely listed as inhibitors; active means well fitted inhibition curve with a large enough effect; inconclusive means small, poorly fitted or top-dose-only effect, or another doubt; inactive means no such curve, though single readings can be large or run the other way; further: potency means the concentration at half of the fitted maximal effect; on the % scale 0 is the no-effect control and ±100 the full control effect
#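 Purified human 12hLO (150 nM final) in 25 mM Hepes, 0.01% Triton X-100, pH 7.0 was preincubated 15 min at room temperature with compound. Then 40 uM arachidonic acid was added, 30 min. Hydroperoxide was read by Fe-XO absorbance ratio 573/405 nm.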
# An asterisk follows results filed as active; ? = inconclusive; . = not tested or not shown.
SMILES,ClpP mod,LDHA block,BCR signal inh,KCNH2 3.1 block,KCNH2 WT inh,12-LOX inh
Cc1[nH]c2ccc(C(=O)N(C)CCOc3ccccc3)cc2c1C,.,9,.,.,.,?
C=CCN(CC=C)Cc1c(C)[nH]c2ccc(C(=O)OCC)cc2c1=O,28µM*,-8,-1%,-1,-1,2%
COc1ccc(NC(=O)c2ccc3c(SCC(=O)O)c4c(nc3c2)CCCC4)c(OC)c1,-1%,-4,29%,-158*,-6,-29%
CCCCCC(=O)N/N=C/c1ccc(N(C)C)cc1,28µM*,3,-16%,6,-10,-18%
CCOC(=O)COc1ccc2c(c1)C(=O)CC1(CCCCC1)O2,28µM*,-1,27%,-14,-18,-4%
COc1ccc(C(=O)C2CCCN(Cc3cccn3-c3nccs3)C2)cc1OC (stereo not given),?,-12,3%,?,-35,3%
CCCNC(=O)c1ccc(N2CCC3(CC2)CC(c2ccccc2)=NO3)c(NC(=O)c2cccc(OC)c2)c1,?,-2,-10%,-97*,-92*,-15%
CCCN(Cc1cc2cc(OC)ccc2[nH]c1=O)C(=O)c1ccco1,.,1,-15%,-42,-12,13%
CC1CCN(c2nc3c(c(=O)n(Cc4ccccc4)c(=O)n3C)n2C)CC1,.,-12,.,.,.,?
COc1ccc2[nH]c3c(Cl)ncnc3c2c1,0%,-1,?,10,-2,-17%
COc1ccc(OC)c(/C=C/C(=O)N(C)CC(=O)Nc2ccc(N3CCOCC3)cc2)c1,28µM*,-4,?,14,-9,-3%
CC1(C)Cc2c(C#N)c(N3CCOCC3)nc(Cc3ccccc3)c2CO1,?,1,-4%,6,10,0%
CC(=O)CCc1c(C)[nH]c2ccc(NC(C)=O)cc2c1=O,25µM*,-3,3%,-8,-5,7%
COc1ccc2c(Cl)c(C(=O)NCCc3ccc(S(N)(=O)=O)cc3)sc2c1,14µM*,-1,-1%,-8,14,14%
COC(=O)c1cc2nc(-c3ccc(OC)c(OC)c3)cc(C(F)(F)F)n2n1,3.2µM*,-3,?,3,2,0%
C=CCn1c(NC(=O)c2ccccc2Cl)c(C#N)c2nc3ccccc3nc21,?,31,?,2,0,-11%
O=C(O)c1ccc(CN(c2ccccn2)S(=O)(=O)c2ccccc2)cc1,28µM*,-4,7%,14,-18,13%
COC(=O)Cn1c(SC(C)C(=O)c2ccc(F)c(F)c2)nc2ccccc2c1=O (stereo not given),.,5,.,.,.,?
CCC(c1nc2ccccc2[nH]1)N(C(=O)Cc1cc(OC)cc(OC)c1)c1ccc(N2CCOCC2)cc1 (stereo not given),1%,3,.,.,.,1%
CC1(C)CC(NC(=S)NC2CC2)CC(C)(C)N1,35µM*,-12,7%,-18,6,11%
Cc1cc(C)c2nc(-c3cccnc3)cc(C(=O)O)c2c1,.,-3,.,.,.,13%
O=C(NCc1ccccc1)c1ccc(NC(=O)N2CCSc3ncccc32)cc1,32µM*,2,.,.,.,-9%
C=CCNC(=S)NS(=O)(=O)c1cccs1,.,-6,2%,5,-13,1.1µM*
CC(=O)Nc1ccc2sn(-c3ccccc3)c(=O)c2c1,-2%,-5,.,-1,-10,1.1µM*
CC(C)c1nccn1S(=O)(=O)c1cc(Cl)ccc1Cl,-4%,-6,?,-2,-5,1%
SMILES,ClpP mod,LDHA block,BCR signal inh,KCNH2 3.1 block,KCNH2 WT inh,12-LOX inh
CCOC(=O)c1nsnc1NCCSC(=N)N,4%,-2,-3%,-2,19,45µM*
CCOCCOC1CCN(C(=O)c2ccc3cc[nH]c3c2)CC1,.,.,.,.,.,26%
COC(=O)COc1cccc(N)c1,.,8,.,.,.,13µM*
Cc1cnc(CNc2ccnc(-c3ccc(C(=O)N(C)C)cc3)n2)cn1,.,.,.,.,.,35µM*
Cc1cc(/C=C2\SC(=S)NC2=O)c(C)n1-c1ccc(O)cc1,1%,0,?,-3,3,28µM*
O=C(Cn1nnc(-c2ccccc2NC(=O)c2ccccc2F)n1)NCc1ccco1,-2%,-2,0%,-5,-3,-26%
CC1CCC(CN2C(Nc3ccccc3)=NC[C@@H]2Cc2ccccc2)CC1 (stereo not given in full),-1%,-2,?,-91*,8,-2%
COc1ccc(S(=O)(=O)N2CCN(Cc3ccc(Cl)cc3)CC2)cc1,-1%,-21,-6%,-1,6,?
N#Cc1ncn(Cc2noc(-c3ccc(F)cc3)n2)n1,.,-6,.,.,.,14%
O=C(O)c1cccc(NS(=O)(=O)c2ccc(-c3ccc(S(=O)(=O)Nc4cccc(C(=O)O)c4)cc3)cc2)c1,-11%,-1,2%,-8,-8,-4%
Cc1ccc(S(=O)(=O)Nn2c(O)c(C=C3N=c4ccccc4=N3)sc2=S)cc1,-3%,-5,?,11,1,35µM*
CN(C(=O)COC(=O)CCc1c[nH]c2ccccc12)C(c1ccccc1)c1ccccc1,-4%,3,8%,-80*,-5,0%
CC(=O)Nc1cccc(NC(=O)CSc2nc(=O)n(CCCN3CCOCC3)c3c2CCC3)c1,28µM*,-6,5%,5,1,0%
CC[n+]1c2ccccc2cc2ccccc21,5%,-4,.,.,.,.
Cc1nc(-n2nc(C)c(Cl)c2C)sc1C(=O)N1CCCC1,.,-3,.,.,.,-9%
Cc1ccc(C(=O)NC(=S)N2CC(C)OC(C)C2)cc1[N+](=O)[O-] (stereo not given),0%,1,0%,-91*,2,-7%
CCc1ccc2nc(NC(=O)Cn3cnc4ccccc4c3=O)sc2c1,-4%,-12,?,-4,1,-3%
CC#CC(=O)N1CCCCC1C(=O)Nc1ccc(-n2nc(C)cc2C)cc1 (stereo not given),.,.,.,.,.,22%
O=C(O)C(c1c[nH]c2cc(Cl)ccc12)N1CCN(CCOc2ccc(Cl)cc2)CC1 (stereo not given),.,6,.,.,.,35µM*
Nn1c(SCC(=O)N2CCCCC2)nnc1-c1ccncc1,28µM*,-6,2%,-15,5,218%
COc1cccc(NC(=O)CN(C)C(=O)c2cccc(NS(=O)(=O)c3ccc(Br)cc3)c2)c1,0%,-2,.,6,-5,38%
